From paper PMC7826789 (International Journal of Molecular Sciences, 2021)

Each molecule was assayed on CAMK4. Conditions: Compound Concentration (nM):1000.
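Note: KINOMEscan scanMAX binding as percent activity remaining versus control; lower means stronger binding.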

Row | Compound | Percent Control [%]
1 | COc1cc2ncnc(Nc3ccc4c(cnn4Cc4ccccc4)c3)c2cc1OC.Cl [GW282449A] | 100
2 | COC(=O)Nc1nc2ccc(Oc3ccc(NC(=O)Nc4cc(C(F)(F)F)ccc4F)cc3)cc2s1.Cl [GW693917A] | 100
3 | NS(=O)(=O)c1ccc(N/N=C2\C(=O)Nc3ccc(C(=O)NCc4ccncc4)cc32)cc1 [GW300657X] | 100
4 | Cl.O=C(Nc1ccc(Oc2ccc3[nH]c(NC(=O)c4ccco4)nc3c2)cc1)Nc1cc(C(F)(F)F)ccc1F [GW683134A] | 90
5 | COc1ccccc1-c1cc(/C=C2\C(=O)Nc3ncc(Br)cc32)cc(Br)c1O [GW442130X] | 94
6 | CN1CCN(C(=O)c2ccc(NC(=O)Nc3ccc(N(C)c4ccnc(Nc5ccc(CS(C)(=O)=O)cc5)n4)cc3)cc2)CC1.Cl [GW830263A] | 100
7 | Cc1cc(O)cc(C)c1/C=C/c1cncc(C(N)=O)c1 [GW435821X] | 100

The molecules below were run on CAMKK1. Conditions: Compound Concentration (nM):1000.

Row | Compound | Percent Control [%]
8 | O=C(Nc1n[nH]c2nc(-c3ccc(O)cc3)c(Br)cc12)C1CC1 [SB-725317] | 100
9 | COc1cccc(-c2c[nH]c3c(N/N=C/c4ccncc4)ncnc23)c1 [GW814408X] | 100
10 | Cl.O=C(O[C@H]1CN[C@H](C#Cc2cc3ncnc(Nc4ccc5c(cnn5Cc5ccccc5)c4)c3s2)C1)N1CCOCC1 [GSK200398A] | 87
11 | CCS(=O)(=O)c1ccc(OC)c(Nc2ncc(-c3cccc(OC)c3)o2)c1 [GW580509X] | 97
12 | COc1ccc2cc(-c3c(-c4ccncc4)nc(-c4ccc(S(C)(=O)=O)cc4C)n3C)ccc2c1 [SB-633825] | 77
13 | COc1ccc(COc2ccc(Cc3cnc(N)nc3N)cc2OC)cc1 [GW632580X] | 95
14 | C[C@@H](Oc1cc(-n2cnc3ccc(OC4CCN(C)CC4)cc32)sc1C(N)=O)c1ccccc1Cl [GSK579289A] | 85
15 | CCS(=O)(=O)c1ccc(OC)c(Nc2ncc(-c3cccc(F)c3)o2)c1 [GW621970X] | 100
16 | COc1cc(N2CCN(C(C)C)CC2)ccc1Nc1nc(Nc2ccc(F)cc2C(=O)NC[C@@H](O)CO)c2cc[nH]c2n1 [GSK1392956A] | 79
17 | COc1cc2ncn(-c3cc(O[C@H](C)c4ccccc4Cl)c(C(N)=O)s3)c2cc1OC [GSK237701A] | 92
18 | Cl.O=C(Nc1ccc(Oc2ccc3[nH]c(NC(=O)c4ccccc4)nc3c2)cc1)Nc1cc(C(F)(F)F)ccc1F [GW709042A] | 100
19 | COc1cc(C)c(N(C)C(=O)CN(C)C)cc1Nc1nc(Nc2cccc(F)c2C(N)=O)c2cc[nH]c2n1 [GSK2219385] | 97
20 | CCc1ccc(Oc2nccc(-c3c(-c4ccc(F)cc4)ncn3C3CCNCC3)n2)cc1 [SB-242719] | 100
21 | CC1=C(C(=O)Nc2ccc3[nH]ncc3c2)C(c2ccc3ccccc3c2)CC(=O)N1 (centres unmarked) [GSK270822A] | 70
22 | Nc1ncnc2occ(-c3ccc(NC(=O)Nc4cc(C(F)(F)F)ccc4F)cc3)c12 [GW770249X] | 97
23 | O=C1Nc2ccc(C(=O)c3ccco3)cc2C1=Cc1cc(Cl)c(O)c(Cl)c1 [GW406108X] | 43
24 | COc1ccc2[nH]c3c4[nH]c5ccc(OC)cc5c4c4c(c3c2c1)C(=O)NC4=O [GW296115X] | 78
25 | CN(C)CCNC(=O)Nc1ccc(N(C)c2ccnc(Nc3ccc(CS(C)(=O)=O)cc3)n2)cc1.Cl [GW830900A] | 99
26 | Cl.c1ccc(Cc2nc3ccc(Nc4ncnc5ccccc45)cc3[nH]2)cc1 [GR269666A] | 100
27 | COc1ccc2c(-c3ccnc(Nc4cccc(OC(F)(F)F)c4)n3)cnn2n1 [GW810372X] | 91

Row | Compound | Percent Control [%]
28 | COc1cccc(-n2ncc3c(N/N=C/c4ccncc4)ncnc32)c1 [GW784752X] | 100
29 | COc1cc(/C=N/Nc2ncnc3[nH]ncc23)ccc1O [GW578748X] | 96
30 | NS(=O)(=O)c1ccc(N/N=C2\C(=O)Nc3ccc(C(=O)NCCc4c[nH]cn4)cc32)cc1 [GW300660X] | 100
31 | NS(=O)(=O)c1ccc(N/N=C2\C(=O)Nc3ccc(-c4cnco4)cc32)cc1 [GW276655] | 63
32 | NS(=O)(=O)c1ccc(Nc2ncc(-c3ccccc3)o2)cc1 [GW572399X] | 100
33 | C/C(Nc1ccc(S(N)(=O)=O)cc1)=C1/C(=O)Nc2ccccc21 [GW335962X] | 76
34 | Cl.O=S1CCN(Cc2ccc(-c3ccc4ncnc(Nc5ccc(OCc6ccccc6)c(F)c5)c4c3)o2)CC1 [GW576924A] | 100
35 | CN(C)c1cc2c(Nc3ccc4c(cnn4Cc4ccccc4)c3)ncnc2cn1 [GW282974X] | 77
36 | CCn1c(-c2nonc2N)nc2c(C#CC(C)(C)O)nc(OCCNC)cc21.Cl [GSK949675] | 100
37 | CC(C)COC(=O)c1ccc2c(c1)/C(=C/Nc1ccc(S(N)(=O)=O)cc1)C(=O)N2 [GW416981X] | 97
38 | CC1=C(C(=O)Nc2ccc3[nH]ncc3c2)C(c2ccc(Cl)c(Cl)c2)CC(=O)N1 (centres unmarked) [GSK299115A] | 95
39 | NS(=O)(=O)c1ccc(N/N=C2\C(=O)Nc3ccc(Cl)cc32)cc1 [GW280670X] | 100
40 | COc1cc(C=NNc2ncnc3c2cnn3-c2ccccc2)ccc1O [GW513184X] | 100
41 | COc1cc2ncnc(Nc3ccc4c(cnn4Cc4ccccc4)c3)c2cc1OC.Cl [GW282449A] | 100
42 | COC(=O)Nc1nc2ccc(Oc3ccc(NC(=O)Nc4cc(C(F)(F)F)ccc4F)cc3)cc2s1.Cl [GW693917A] | 100
43 | NS(=O)(=O)c1ccc(N/N=C2\C(=O)Nc3ccc(C(=O)NCc4ccncc4)cc32)cc1 [GW300657X] | 45
44 | Cl.O=C(Nc1ccc(Oc2ccc3[nH]c(NC(=O)c4ccco4)nc3c2)cc1)Nc1cc(C(F)(F)F)ccc1F [GW683134A] | 100
45 | COc1ccccc1-c1cc(/C=C2\C(=O)Nc3ncc(Br)cc32)cc(Br)c1O [GW442130X] | 100
46 | CN1CCN(C(=O)c2ccc(NC(=O)Nc3ccc(N(C)c4ccnc(Nc5ccc(CS(C)(=O)=O)cc5)n4)cc3)cc2)CC1.Cl [GW830263A] | 28
47 | Cc1cc(O)cc(C)c1/C=C/c1cncc(C(N)=O)c1 [GW435821X] | 100
